From PubChem BioAssay (Tox21)
Inconclusive results are not listed. Active and inactive are the calls of the source. Unless noted, calls follow the shape of the dose curve; as a rule, active = well fitted curve in the direction sought with a large enough effect in the repeat runs; inconclusive = weak or mixed curves; inactive = no such curve, though single readings can be large; an effect the other way counts as inactive or inconclusive.

What was measured:
[1] = qHTS assay for small molecules that induce genotoxicity in human embryonic kidney cells expressing luciferase-tagged ATAD5 - cell viability (AID 651634; calls by dose curve; also: nearly all actives have a fitted effect of over 25% in size; also: potency is read from the fitted curve at half-maximal effect)
Outline: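 Fluorescence from CellTiter-Fluor, reporting protease activity within live cells, served as the viability read-out. HEK293T cells carrying luciferase-tagged ATAD5 had been treated with compound for 15.5 hr at 37C.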

[2] = qHTS assay for small molecule disruptors of the mitochondrial membrane potential - cell viability (AID 720634; calls by dose curve; also: nearly all actives have a fitted effect of over 20% in size; also: potency is read from the fitted curve at half-maximal effect)
Outline: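 Cells: HepG2, 2,000/well, attached overnight. Compound 1 hr, 37 C/5% CO2. +m-MPI dye, +CellTiter-Glo 30 min RT. Readout: luminescence (ATP).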

[3] = qHTS assay to test for compound auto fluorescence at 590 nm (red) in HepG2 cells (AID 720674)
Outline: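 Rose Bengal sodium served as the red fluorophore standard. HepG2 monolayers (overnight attachment, MEM with 10% FBS) were exposed to test compounds for 1 hr at 37 C and read at Ex 540/Em 590 nm.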

[4] = qHTS assay to test for compound auto fluorescence at 535 nm (green) in HepG2 cells (AID 720675)
[5] = qHTS assay to test for compound auto fluorescence at 460 nm (blue) in HEK293 cells (AID 720678)
Outline: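 HEK293, 2,000 cells/well, 10% dialyzed FBS; attach 4-5 hr 37C; pin compound or DMSO; o/n 37C/5% CO2; fluorescence 405/460 nm; triamterene-equivalent units.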

[6] = qHTS assay to test for compound auto fluorescence at 590 nm (red) in HEK293 cells (AID 720679)
Outline: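 Intensity at 540nm excitation and 590nm emission is reported as Rose Bengal sodium-equivalent autofluorescence. Measurements followed overnight exposure (37C, 5% CO2) of HEK293 cells, 2,000 per well, to 23 nL compound.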

[7] = qHTS assay for small molecule disruptors of the mitochondrial membrane potential (AID 720635); also: potency is read from the fitted curve at half-maximal effect
Outline: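 HepG2 cells (2,000/well) attached overnight at 37C, then took compound for 1 hr at 37C, 5% CO2. Mito-MPS dye was added for 30 min; fluorescence was read at 490/535 nm (monomers) and 540/590 nm (aggregates).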

[8] = qHTS assay for small molecule agonists of the p53 signaling pathway - cell viability (AID 651633; calls by dose curve; also: nearly all actives have a fitted effect of over 30% in size; also: potency is read from the fitted curve at half-maximal effect)
Outline: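 p53RE-bla cells, seeded at 4,000 per well and rested 5 h at 37 C/5% CO2, received compounds in DMSO for 16 h at 37 C. CellTiter-Glo was then added, and luminescence was read after 30 min at room temperature to gauge cytotoxicity.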

Measured: Potency

CC1=C[C@H](O)CC(C)(C)[C@H]1/C=C/C(C)=C/C=C/C(C)=C/C=C/C=C(C)/C=C/C=C(C)/C=C/C1=C(C)C[C@@H](O)CC1(C)C
not listed: [7] | [8]
inactive: all other assays above

CC(=O)Nc1ccc(NC(=S)NC(=O)c2ccc(C(C)(C)C)cc2)cc1
active: [7] 2.11 µM
not listed: [8]
inactive: all other assays above

CC1=C(C(=O)OCCN(Cc2ccccc2)c2ccccc2)C(c2cccc([N+](=O)[O-])c2)C(P2(=O)OCC(C)(C)CO2)=C(C)N1 (centres undefined)
active: [7] 26.6 µM
not listed: [1]
inactive: all other assays above

CC1=C(/C=C/C(C)=C/C=C/C(C)=C/C=C/C=C(C)/C=C/C=C(C)/C=C/C2=C(C)C(=O)CCC2(C)C)C(C)(C)CCC1=O
not listed: [7]
inactive: all other assays above

CN1CCN(CCC=C2c3ccccc3Sc3ccc(S(=O)(=O)N(C)C)cc32)CC1
inactive: [3] | [4] | [5] | [6]

Cc1ccccc1
inactive: [3] | [4] | [5] | [6]

CC(O)[C@H]1CC[C@H]2[C@@H]3CC[C@@H]4C[C@@H](O)CC[C@]4(C)[C@H]3CC[C@]12C (some centres undefined)
inactive: all assays above

CCSc1ccc2c(c1)N(CCCN1CCN(C)CC1)c1ccccc1S2
not listed: [7]
inactive: all other assays above

O=S(=O)(O)c1cc(O)c2c(N=Nc3ccc(Nc4ccccc4)c4c(S(=O)(=O)O)cccc34)cc(S(=O)(=O)O)cc2c1
inactive: [2] | [3] | [4] | [5]

CCCCC/C=C\C/C=C\C/C=C\CCCCC(=O)O
not listed: [1] | [7]
inactive: all other assays above

CN1CCC(CN2c3ccccc3Sc3ccccc32)C1 (centres undefined)
not listed: [4] | [7]
inactive: all other assays above

CNC(C)[C@@H]1CC[C@@H](N)[C@@H](O[C@H]2[C@H](O)[C@@H](O[C@H]3OC[C@](C)(O)[C@H](NC)[C@H]3O)[C@H](N)C[C@@H]2N)O1 (some centres undefined)
inactive: [3] | [4] | [5] | [6]

O=C(O)C1CCCN1 (centres undefined)
inactive: all assays above

COc1ccc(C[C@H](N)C(=O)N[C@H]2[C@@H](O)[C@H](n3cnc4c(N(C)C)ncnc43)O[C@@H]2CO)cc1
active: [8] 5.96 µM | [1] 2.66 µM
not listed: [7]
inactive: all other assays above

CC[C@@H](C(=O)[C@@H](C)[C@@H](O)[C@H](C)[C@@H]1O[C@@H]([C@@H](CC)C(=O)O)CC[C@@H]1C)[C@H]1O[C@]2(C=C[C@@H](O)[C@]3(CC[C@@](C)([C@H]4CC[C@](O)(CC)[C@H](C)O4)O3)O2)[C@H](C)C[C@@H]1C
active: [1] 8.41 µM
not listed: [7]
inactive: all other assays above

OCC(O)CO
inactive: [3] | [4] | [5] | [6]

CC(C)(C)NCC(O)CSc1nc(-c2ccc(C(N)=O)s2)cs1 (centres undefined)
active: [7] 13.3 µM
inactive: all other assays above

CC(=C\c1ccccc1)/C=C1/SC(=S)N(CC(=O)O)C1=O
active: [1] 21.1 µM
not listed: [7]
inactive: all other assays above

CN(C)C(=O)CCSC(SCCC(=O)O)c1cccc(/C=C/c2ccc3ccc(Cl)cc3n2)c1 (centres undefined)
active: [8] 29.8 µM | [2] 29.8 µM | [7] 24.8 µM
not listed: [1]
inactive: all other assays above

COc1ccc(C[C@H](C)NC[C@@H](O)c2ccc(O)c(NC=O)c2)cc1
inactive: [2] | [3] | [4] | [5] | [6]

CC1(C)S[C@@H]2[C@H](NC(=O)C3(N)CCCCC3)C(=O)N2[C@H]1C(=O)O
not listed: [7] | [8]
inactive: all other assays above

CC1CCCC1
inactive: [3] | [4] | [5] | [6]

CO[C@H]1C[C@H](O[C@@H]2/C(C)=C/C[C@@H]3C[C@@H](C[C@]4(CC[C@H](C)[C@@H](C5CCCCC5)O4)O3)OC(=O)[C@@H]3C=C(C)/C(=N/O)[C@H]4OC/C(=C\C=C\[C@@H]2C)[C@]43O)O[C@@H](C)[C@@H]1O
inactive: [1] | [2] | [3] | [4] | [5]

OCCN1CCN(CC/C=C2/c3ccccc3Sc3ccc(Cl)cc32)CC1
not listed: [7]
inactive: all other assays above

CCCOc1cc(N)ccc1C(=O)OCCN(CC)CC
not listed: [7]
inactive: all other assays above

C#C[C@]1(O)CC[C@H]2[C@@H]3CCC4=C/C(=N/O)CC[C@@H]4[C@H]3CC[C@@]21CC
active: [7] 10.6 µM
not listed: [1]
inactive: all other assays above

COc1ccc(C[C@@H](C)NC[C@H](O)c2ccc(O)c(NC=O)c2)cc1
inactive: [2] | [3] | [4] | [5] | [6]
